The text below walks through data of PubChem BioAssay AID1508615 (Milbrandt Lab, Department of Genetics, Washington …, 2020).

Each structure is given as a SMILES string. Screen size: about 1,600 compounds; about 20 (1%) were called active. The sample holds actives, similar compounds and a random draw of the others, so the mix is not that of the screen. Unmarked numbers belong to inactive results.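 The calls were made as follows: active = ratio of uncleaved NAD to its breakdown product ADP-ribose above 4, meaning the enzyme was inhibited; inactive = the rest.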

The target in the assay is NAD(+) hydrolase SARM1 (Homo sapiens) (UniProt Q6SZW1). Description: SARM1 TIR NADase inhibitors by HPLC, primary screen, cell lysate, HPLC readout (AID 1508615).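 Also: substrate NAD at 5 µM with 60 min at 37 °C.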 The settings on record: HEK293T SAM-TIR lysate, at 5 µM, active compounds read high.
Sequence of NAD(+) hydrolase SARM1 (Homo sapiens) (Q6SZW1 whole entry, looked up): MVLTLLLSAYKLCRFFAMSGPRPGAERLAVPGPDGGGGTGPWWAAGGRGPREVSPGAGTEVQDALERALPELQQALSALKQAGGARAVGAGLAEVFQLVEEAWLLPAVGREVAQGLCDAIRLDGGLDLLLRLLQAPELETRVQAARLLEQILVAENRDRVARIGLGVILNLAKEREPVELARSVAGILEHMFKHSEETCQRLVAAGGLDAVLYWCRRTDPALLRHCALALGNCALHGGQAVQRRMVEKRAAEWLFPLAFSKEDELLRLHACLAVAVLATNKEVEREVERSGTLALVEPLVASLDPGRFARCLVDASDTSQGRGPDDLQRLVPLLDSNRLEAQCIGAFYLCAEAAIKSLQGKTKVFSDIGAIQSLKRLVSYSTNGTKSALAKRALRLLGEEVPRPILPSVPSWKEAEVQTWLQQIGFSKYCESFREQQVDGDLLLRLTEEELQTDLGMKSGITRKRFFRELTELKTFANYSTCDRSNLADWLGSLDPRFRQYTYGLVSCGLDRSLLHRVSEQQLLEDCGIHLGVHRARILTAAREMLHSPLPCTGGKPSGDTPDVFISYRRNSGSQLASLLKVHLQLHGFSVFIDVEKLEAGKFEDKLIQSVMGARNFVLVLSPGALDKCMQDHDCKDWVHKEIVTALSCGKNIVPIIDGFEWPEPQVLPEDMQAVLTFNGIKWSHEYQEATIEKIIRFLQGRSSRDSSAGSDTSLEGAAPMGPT
Regarding `CCN(CC)c1ccc(C=C2C(=O)NC(=S)NC2=O)cc1`, the NAD/ADPR ratio is 5.3 (active).
With `COc1cc(C=C2C(=O)NC(=O)NC2=O)ccc1O` the figure was 3; with `O=C1CCC2(O)[C@@H]3Cc4ccc(O)c5c4[C@]2(CCN3Cc2ccoc2)C1O5` (stereo not given in full), 3.
As for `CC1=CC(O)C(O)C2(C)C1CC1OC(=O)C(O)C3C(C)C(O)C4(O)OCC13C42` (stereo not given), the figure is 3.
As for `N#CC12CNCC1CN=N2` (stereo not given), the figure is 3.
As for `COC12C(COC(N)=O)C3=C(C(=O)C(C)=C(N)C3=O)N1CC1C2N1C` (stereo not given), the NAD/ADPR ratio is 3.
With `O=C1NC(=O)C(=Cc2ccc3ccccc3c2)C(=O)N1` the figure was 3; with `CC1=C(O)C(=O)C=C2C1=CC=C1[C@@]2(C)CC[C@@]2(C)[C@@H]3C[C@](C)(C(=O)O)CC[C@]3(C)CC[C@]12C`, 12.8 (active); with `COC(=O)c1nc(-c2ccc3c(n2)C(=O)C(N)=C(OC)C3=O)c(N)c(-c2ccc(OC)c(OC)c2O)c1C`, 3.
As for `NC(=O)c1ccc(C(=O)Nc2ccc([As](=O)(O)O)cc2)cc1`, the figure is 3.
